Screens as filed in PubChem.
Rows were chosen to be rich in hits. Some 2.4% of all compounds tested hit in one or more screens of this group.
D2 PAM-1: HTS Assay for Positive Allosteric Modulators of the Human D2 Dopamine Receptor: Primary Screen for Potentiators; D(2) dopamine receptor (Homo sapiens), P14416; HEK293 T-REx D2, calcium flux, EC20 dopamine potentiation; AID 485347, 2010; hit rate 0.34% among 340,000; potentiation, % at 10 µM;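 active = potentiation over 3 SD above the plate norm, cut at about 30% in these data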
Target sequence (P14416 whole entry, looked up): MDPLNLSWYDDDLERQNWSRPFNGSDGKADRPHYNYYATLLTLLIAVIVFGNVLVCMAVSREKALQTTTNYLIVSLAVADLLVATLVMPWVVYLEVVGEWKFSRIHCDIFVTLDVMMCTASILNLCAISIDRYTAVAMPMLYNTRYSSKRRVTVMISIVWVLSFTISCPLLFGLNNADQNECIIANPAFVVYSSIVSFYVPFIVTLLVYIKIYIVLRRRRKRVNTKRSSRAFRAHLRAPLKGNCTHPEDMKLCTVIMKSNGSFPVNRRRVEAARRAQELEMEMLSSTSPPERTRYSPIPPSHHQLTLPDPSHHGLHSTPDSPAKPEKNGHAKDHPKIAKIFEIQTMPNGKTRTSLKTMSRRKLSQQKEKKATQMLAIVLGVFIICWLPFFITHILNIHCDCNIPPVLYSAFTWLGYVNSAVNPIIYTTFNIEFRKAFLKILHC
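Tetracycline-induced Hek293 Trex D2 cells, force-coupled to calcium, loaded with no-wash calcium dye. Compound added with 180 s kinetic read for agonism, then EC20 dopamine and a further 180 s read for potentiation.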
D2 antag: HTS Assay for Allosteric Antagonists of the Human D2 Dopamine Receptor: Primary Screen for Antagonists | D(2) dopamine receptor (Homo sapiens), P14416 | HEK293 TREx D2 cells, calcium flux, dopamine EC80 | inhibition, % at 10 µM | hit rate 2% among 340,000 | AID 485344, 2010; in the data active = inhibition above about 30%; inactive = below that, where a call was filed
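HEK293 T-REx D2 cells, tet-induced, calcium dye no-wash. Cpd pintool add, 180 s kinetic, then EC80 DA, 180 s kinetic. Ca flux read.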
D2 ag-1: Beta-Arrestin HTS for Positive Allosteric Modulators of the Human D2 Dopamine Receptor: Agonists; D(2) dopamine receptor (Homo sapiens), P14416; DiscoveRx PathHunter D2 beta-arrestin, luminescence, 90 min; 100% = 57 uM dopamine signal; activation, % (no concentration beside the values); hit rate 0.084% among 360,000; AID 624465, 2012; in the data active = activation above about 40%; inconclusive = between about 15% and that limit
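DiscoveRx PathHunter D2 beta-arrestin cells (2,100/well) attached overnight, then compound-stimulated 90 min at 37 C in HBSS/10 mM HEPES/0.1% Tween-20 buffer; beta-galactosidase complementation read by luminescence after 1 h at ambient temperature. Dopamine 57 uM final (EC100) as control.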
D2 PAM-2: Beta-Arrestin HTS for Positive Allosteric Modulators of the Human D2 Dopamine Receptor: Potentiators; hit rate 0.23% among 360,000; potentiation, % (concentration not given with the values); DiscoveRx D2 beta-arrestin cells, luminescence, 90 min; 100% = 57 uM dopamine signal; in the data active = potentiation above about 50%; inconclusive = mostly about 30% to 49%
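D2 cells co-treated with compound plus 50 nM dopamine (EC20) for 90 min at 37 deg C to detect potentiation. Beta-arrestin recruitment was read as enzyme-fragment luminescence after 1 h at ambient temperature. Full response was set by 57 uM dopamine.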
D2 ag-2: HTS Assay for Allosteric Agonists of the Human D2 Dopamine Receptor: Primary Screen for Agonists. HEK293 T-REx D2 cells, calcium flux agonist mode. hit rate 0.53% among 340,000. activation, % at 2 µM. D(2) dopamine receptor (Homo sapiens), P14416;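 active = activation over 3 SD above normal in the single-dose calcium agonist read, cut at about 30% in these data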
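HEK293 Trex D2 cells, tetracycline-induced, o/n 30 C 5% CO2; no-wash Ca dye, RT 30–90 min; 10-cycle baseline, 23 nl cpd added, kinetic Ca read 180 s; agonist hits = positive Ca response.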
Of the large screens only hits and unclear results are named; the others gave an inactive call.

O=C(Nc1cc(S(=O)(=O)N2CCOCC2)ccc1N1CCCC1)C1CC1	D2 antag 53.6
Cc1cc(NS(=O)(=O)c2ccc(NC(=O)c3ccc(Cl)cc3[N+](=O)[O-])cc2)no1	D2 antag 41, D2 PAM-2 inconclusive
O=C(Nc1ccc(OC(F)(F)F)cc1)c1cnc2n(c1=O)CCS2	none
CCOC1=C2[C@H](c3ccc(CC)cc3)N(S(=O)(=O)c3ccc(C)cc3)C[C@H]2n2c(=O)n(-c3ccccc3)c(=O)n2C1	none (no result: D2 PAM-1, D2 antag, D2 ag-2)
COc1ccc(C(=O)N2CCN(Cc3cc(=O)n4nc(-c5ccccc5C)sc4n3)CC2)cc1OC	none (no result: D2 antag, D2 ag-1, D2 PAM-2)
Cn1nc(C(=O)O)c(=O)n(C)c1=O	none (no result: D2 PAM-1, D2 antag, D2 ag-2)
Cc1cccc(-c2nc(CSc3nc4c(c(=O)[nH]3)CCC4)c(C)o2)c1	D2 antag 43
Cc1ccc(CN2CCCN(CC(=O)Nc3ccc(C)cc3C)S2(=O)=O)cc1	none (no result: D2 antag, D2 ag-1, D2 PAM-2)
CC(C)Cc1nn2c(=O)cc(COC(=O)c3ccccc3NC(=O)C3CCCCC3)nc2s1	none (no result: D2 antag, D2 ag-1, D2 PAM-2)
COc1ccccc1NC(=O)N1CCN(C)CC1	none
CC(C)CCNC(=O)c1ccc2nc(Cc3ccccc3)oc2c1	none (no result: D2 antag, D2 ag-1, D2 PAM-2)
COc1ccc(NC(=O)c2c3c(nc4ccccc24)CCC3)cc1S(=O)(=O)N1CCOCC1	D2 ag-2 33
CN(C)CCN(Cc1ccc(Cl)cc1)c1ccccn1	D2 antag 59
Cc1cc(C)n(CC2CC(=O)N(c3cc(Cl)cc(Cl)c3)C2=O)n1 (stereo not given)	D2 antag 31
Cc1cccc(NC(=O)Nc2c(C)[nH]c(=O)[nH]c2=O)c1C	none
CCN(CC(=O)NCc1ccc(Cl)cc1)C(=O)COc1cccc(C(F)(F)F)c1	none
C/C(=N\Nc1nccnc1Cl)c1ccc(Br)cc1	none
CCCOC(=O)Nc1cccc(C(C)=O)c1	D2 antag 35
Cc1cccc(C)c1OCC(O)Cn1c2ccccc2c2ccccc21 (stereo not given)	none
CCC1(C)Cc2nc3sc(C(=O)O)c(N)c3cc2CO1 (stereo not given)	D2 antag 37
CCCN1CCCc2cc(CN)ccc21	D2 PAM-2 50
COc1cc(OC)cc(C(=O)OCC(=O)Nc2ccc3[nH]c(=O)[nH]c3c2)c1	D2 antag 36
Cc1cc(C)c(NC(=O)c2ccc(CN3CCc4ccccc4C3)cc2)c(C)c1	D2 antag 52
CCOC(=O)C1(CCc2ccccc2)CCN(Cc2ccc(OC)cc2)CC1	none
COc1ccc(N2CCN(CCCNC(=O)c3cc4sccc4n3C)CC2)cc1	D2 antag 40, D2 ag-2 38
O=C(CNC(=O)c1ccc([N+](=O)[O-])cc1)N/N=C\c1ccc(OC(=O)c2ccccc2)cc1	D2 antag 59
O=C(c1ccc2c3c(cccc13)CC2)C1CCCN(Cc2ccc(OCCO)cc2)C1 (stereo not given)	D2 antag 30.8
Cc1ccc(-c2cc(-c3coc4ccc(Cl)cc4c3=O)c3c(n2)-c2ccccc2OC3)cc1	none (no result: D2 antag, D2 ag-1, D2 PAM-2)
CN(C1CCCCC1)S(=O)(=O)c1cccc2nsnc12	D2 antag 31.6
Fc1ccc(N/N=C2/CC(c3ccccc3)Oc3ccccc32)c(F)c1 (stereo not given)	D2 PAM-2 82
Cc1ccc(OCCNC(=O)CNC(=O)c2ccc3c(c2)OCO3)cc1	none (no result: D2 antag, D2 ag-2)
Cc1cccc(Cn2nnc3c2C(=O)c2ccccc2C3=O)c1	D2 PAM-2 71
c1ccc(-c2ccccc2OCCCCN2CCCCC2)cc1	D2 antag 74.9
Cc1ccc(-n2nnnc2SCc2ccc(C(=O)O)cc2)cc1C	D2 antag 30
Cc1ccc(NC(=O)NCc2c(-n3cccc3)sc3c2CCCC3)c(Cl)c1	none (no result: D2 antag, D2 ag-1, D2 PAM-2)
Clc1cccc2c1Sc1ccccc1CC2N1CCNCC1 (stereo not given)	D2 antag 66
O=C(NCc1ccccc1)c1ccc(C(=O)NCc2ccccc2)cc1	none (no result: D2 PAM-1, D2 antag, D2 ag-2)
COc1ccccc1CN1CCN(Cc2ccc3ccccc3c2)CC1	D2 antag 67.7
COc1ccc(-n2nc(C(=O)Nc3cc(C)ccn3)c3c4ccccc4n(C)c3c2=O)cc1	none (no result: D2 antag, D2 ag-1, D2 PAM-2)
Cc1oc2cc3oc(=O)c(CCC(=O)NCCCC(=O)O)c(C)c3cc2c1C	D2 antag 33
O=C(c1ccco1)N1CCN(Cc2ccc(F)cc2)CC1	D2 antag 58, D2 ag-1 44, D2 PAM-2 inconclusive, D2 ag-2 81
COc1ccc(S(N)(=O)=O)cc1C(=O)OCC(=O)NC(C)(C#N)C1CC1 (stereo not given)	none (no result: D2 ag-2)
CCCCCn1c(=O)[nH]c2cc(C(=O)N3CCN(Cc4ccc5c(c4)OCO5)CC3)ccc2c1=O	D2 ag-2 38
COc1ccc(CCNC(=S)NC2CCN(Cc3ccccc3)CC2)cc1OC	D2 antag 32
CCc1nc(N2CCC3(CC2)OCCO3)c2nnn(Cc3ccccc3Cl)c2n1	D2 PAM-1 34.0
COc1ccc(C(=O)NCCc2cnc[nH]2)cc1OC	D2 antag 35
Fc1cccc2sc(Nc3nnc(-c4ccccc4)o3)nc12	D2 antag 43
O=C(Cc1ccc(Cl)cc1)Nc1ccc(-c2cc3ccccc3oc2=O)c(Cl)c1	D2 antag 46
Nc1nc(=O)n(C2CCCCO2)cc1Br (stereo not given)	none (no result: D2 PAM-1, D2 antag, D2 ag-2)
CC1CCCC(C)N1C(=O)CSc1nnc(-c2ccco2)n1C (stereo not given)	none
Cc1ccc(NC(=O)[C@@H]2CCCN2S(=O)(=O)c2ccccc2F)cc1	none
Cc1ccc(C)c(S(=O)(=O)c2nnn3c2nc(N2CCCCC2)c2sccc23)c1	none (no result: D2 antag, D2 ag-1, D2 PAM-2)
CN(Cc1ccccc1)C(=O)COC(=O)c1cc2ccccc2oc1=O	none (no result: D2 PAM-1, D2 antag, D2 ag-2)
Cc1cc(/C=N/NC(N)=S)c(O)c(/C=N/NC(N)=S)c1	D2 ag-2 45
Cc1ccc2c(c1)c(=O)c(C(=O)c1ccc3c(c1)OCO3)cn2Cc1ccc(Cl)cc1	none (no result: D2 antag, D2 ag-1, D2 PAM-2)
N#Cc1c(/N=C/c2ccc(Br)s2)sc2c1CCC2	none
COc1ccc(-c2nc(C)c(CCNS(=O)(=O)c3cc(C)c(C)cc3C)s2)cc1	none (no result: D2 antag, D2 ag-1, D2 PAM-2)
COc1ccccc1Nc1nc(N)nc(CN2CCN(c3ccccc3F)CC2)n1	none
O=c1oc2c(CN3CCOCC3)c(O)ccc2c2c1CCC2	none
COc1cccc(CNC(=O)c2c(C)nn(-c3cccc(C)c3)c2-n2cccc2)c1	none (no result: D2 PAM-1, D2 antag, D2 ag-1, D2 PAM-2)
